Test results as given in PubChem BioAssay (Tox21).
The source made the active and inactive calls. Calls come from the whole dose curve.

Biological target: Muscarinic acetylcholine receptor M1 (Homo sapiens) (UniProt P11229)
Test: Cholinergic receptor muscarinic 1 (CHRM1) small molecule agonists, cell-based qHTS assay (AID 1963589); note: nearly all actives have a fitted effect of over 35% in size
Settings: CHRM1-CHO cells, agonist mode, calcium flux fluorescence; series mostly up to 76.8 µM; activation: at the top concentration
From the text: National Center for Advancing Translational Sciences [NCATS]
Division of Preclinical Innovation [DPI]
U.S. Environmental Protection Agency [EPA]
National Institutes of Environmental Health Sciences [NIEHS]
National Toxicology Program [NTP]
U.S. Food and Drug Administration [FDA]
The CHRM1 is a muscarinic receptor. This receptor plays a crucial role in learning and memory processes and has long been identified as a promising therapeutic target for the improvement of cognitive decline in Alzheimer's disease (AD). The CHRM1-CHO cell line stably expressing human muscarinic acetylcholine receptor M1 (CHRM1) can be used for screening agonists and antagonists of interactions between CHRM1 and its ligands. The CHRM1-CHO Calcium Flux Assay is a homogeneous fluorescence-based assay for detecting the intracellular calcium level using FDSS kinetic plate reader system.
CHRM1-CHO cells were dispensed at 1000 cells/3uL/well in 1536-well black-clear bottom plates using a Multidrop Dispenser. After the assay plates were incubated at a 37 C/5% CO2 incubator for 18 h, 3 uL of Dye Loading Buffer was transferred to the assay plate by a Flying Reagent Dispenser. The assay plates were incubated at 37 C for 1h. For agonist mode, 23 nL of compounds dissolved in DMSO, positive controls or DMSO only was transferred to the assay plate by a pin tool. […] Each test compound was measured at 15 concentrations in three independent runs.
% is set by controls: 0 for no effect and ±100 for the full control effect.

Muscarinic acetylcholine receptor M1 (Homo sapiens), sequence (P11229 whole entry, looked up): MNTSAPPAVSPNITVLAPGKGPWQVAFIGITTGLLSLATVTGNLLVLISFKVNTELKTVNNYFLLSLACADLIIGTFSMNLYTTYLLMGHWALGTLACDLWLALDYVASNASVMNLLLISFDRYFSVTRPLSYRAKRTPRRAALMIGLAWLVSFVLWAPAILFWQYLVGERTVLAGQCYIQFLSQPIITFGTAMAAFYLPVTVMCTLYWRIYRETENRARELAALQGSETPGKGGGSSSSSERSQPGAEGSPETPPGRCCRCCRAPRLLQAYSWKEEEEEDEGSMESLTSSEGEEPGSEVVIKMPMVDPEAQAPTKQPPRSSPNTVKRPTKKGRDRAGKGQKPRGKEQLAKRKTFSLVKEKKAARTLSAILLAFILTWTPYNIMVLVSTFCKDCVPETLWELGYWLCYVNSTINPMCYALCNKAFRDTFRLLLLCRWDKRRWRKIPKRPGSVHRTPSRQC

Structure (SMILES) | activation
CC(=O)Nc1ccc(S(N)(=O)=O)cc1 | -0.288% (inactive)
CCN(CC)CCNC(=O)c1cc(Br)c(N)cc1OC | -0.212% [at 35.3 µM] (inactive)
CC(c1cc(C(C)(C)C)cc(C(C)(C)C)c1O)c1cc(C(C)(C)C)cc(C(C)(C)C)c1O | -0.466% (inactive)
CC/C=C\CCOC(=O)c1ccccc1 | 3.03% (inactive)
CCCCCCCCOCCCN | 1.96% (inactive)
O=CC(=O)c1ccccc1 | 0.747% (inactive)
CC1(C)C(=O)C(C)(C)C1=O | -0.048% (inactive)
O=C1c2ccccc2S(=O)(=O)N1CCCCN1CCN(c2ncccn2)CC1 | -0.339% [at 35.3 µM] (inactive)
C=C[Si](C)(C)O[Si](C)(C)C=C | -0.0313% (inactive)
COc1cc(OC)cc(OC)c1 | -0.0021% [at 35.3 µM] (inactive)
Cc1cccc(C)c1C | 0.0877% (inactive)
SCCCCCCCCS | -0.0268% (inactive)
CCCCc1ccc(N)cc1 | -0.989% (inactive)
C[C@H](CN1CCCC1)C(=O)c1ccc(C(F)(F)F)cc1 | 1.38% [at 35.3 µM] (inactive)
S=c1[nH][nH]c(=S)s1 | 0.0302% (inactive)
CCCCCC(=O)OCC | -0.704% (inactive)
CCCCCCCCCCCCCC(=O)OCC | -0.0713% (inactive)
NC(=O)CC[C@@H](N)C(=O)O | -0.0014% [at 35.3 µM] (inactive)
CC(C)C[P+](C)(CC(C)C)CC(C)C | -0.119% (inactive)
N=C1C=CC(=C(c2ccc(N)cc2)c2ccc(N)cc2)C=C1 | 2.06% (inactive)

Structure (SMILES) | activation
OCCCc1cccnc1 | 7.55% (inactive)
C[C@@H]1CC[C@@]2(OC1)O[C@H]1C[C@H]3[C@@H]4CC[C@H]5C[C@@H](O)CC[C@]5(C)[C@H]4CC(=O)[C@]3(C)[C@H]1[C@@H]2C | 0.4% [at 6.97 µM] (inactive)
C=C1C(CCl)(CCl)C2(Cl)C(Cl)C(Cl)C1(Cl)C2(Cl)Cl (stereo not given) | -0.299% (inactive)
CCCCCCCCCCCCCCCC/C=C/C1CC(=O)OC1=O (stereo not given) | -0.191% [at 35.3 µM] (inactive)
CC1(C)OC(=O)Nc2ccc(Br)cc21 | -0.261% [at 35.3 µM] (inactive)
COc1ccc(Nc2ccc(OC)cc2)cc1 | -0.398% (inactive)
CC(=O)Oc1cc2c(s1)CCN(C(C(=O)C1CC1)c1ccccc1F)C2 (stereo not given) | 0.0401% [at 35.3 µM] (inactive)
O=C1c2ccccc2C(=O)N1CO | 0.325% (inactive)
CCOC(=O)[C@H](CCc1ccccc1)N[C@@H](C)C(=O)N1Cc2cc(OC)c(OC)cc2C[C@H]1C(=O)O | -0.341% [at 35.3 µM] (inactive)
Nc1ccc(S(=O)(=O)NCc2ccccc2)cc1 | 0.0479% [at 35.3 µM] (inactive)
Cc1nc2n(c(=O)c1CCN1CCC(C(=O)c3ccc(F)cc3)CC1)CCS2 | 0.0661% [at 35.3 µM] (inactive)
Cc1ccc(Cl)c(OCC(O)CNC(C)(C)C)c1 (stereo not given) | 0.0155% [at 35.3 µM] (inactive)
CCCc1nc2c(C)cc(-c3nc4ccccc4n3C)cc2n1Cc1ccc(-c2ccccc2C(=O)O)cc1 | 1.19% [at 35.3 µM] (inactive)
C1=CCC(c2ccccc2)CC1 (stereo not given) | 0.0613% (inactive)
CN(C)CCOC1=Cc2ccccc2Sc2ccc(Cl)cc21 | 0.877% [at 35.3 µM] (inactive)
Oc1ccc(C(O)CNCCCCCCNCC(O)c2ccc(O)c(O)c2)cc1O (stereo not given) | 0.233% [at 35.3 µM] (inactive)
CCCCCCCCCCCCCCCCCO | -0.0126% [at 15.8 µM] (inactive)
Cc1c(N)cccc1[N+](=O)[O-] | 0.731% (inactive)
CCCC1CCCC(=O)O1 (stereo not given) | -0.0026% (inactive)
[Cl][Pt-2]([Cl])([Cl])[Cl] | -0.0336% (inactive)
